MITF primary: MITF inhibitors, primary screen, biochemical, AlphaScreen, human | inhibition, % at 2.6 µM | Microphthalmia-associated transcription factor (Homo sapiens), O75030 | actives 0.91% (n = 650,000) | AlphaScreen MITF homodimerization, bead proximity signal; in the data active = inhibition above about 50%
FBW7 activator: FBW7 E3 ligase activators, primary screen, biochemical, AlphaScreen, human. F-box/WD repeat-containing protein 7 (Homo sapiens), Q969H0. AlphaScreen FBW7–phospho-cyclin E peptide binding, activator screen. normalized activity (activation), % at 26.1 µM. actives 0.13% (n = 650,000). AID 1259310, 2017; in the data active = normalized activity above about 1.9%;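 note: purified mutant Fbw7 with reduced substrate affinity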
GPR151 ag: activators of human GPR151, primary screen, cell-based, PathHunter beta-arrestin, luminescence | PathHunter beta-arrestin GPR151 cells | activation, % at 11.2 µM | actives 1% (n = 650,000) | AID 1508602, 2020; in the data active = activation above about 4.9%
TEAD-YAP inh: TEAD-YAP interaction inhibition, primary screen, TEAD-YAP interaction inhibitor project, luminescence, HEK-TIYL cells; TEAD-Gal4/YAP UAS-luciferase luminescence; inhibition, % at 9.12 µM; actives 1.4% (n = 640,000); AID 1259422, 2018; in the data active = inhibition above about 32%
A number is an active result; – = inactive. Most compounds without a hit are left out; they make up all but 3.5% or so of the library.

SMILES | MITF primary | FBW7 activator | GPR151 ag | TEAD-YAP inh
c1ccc(-n2cnc3c(NC4CC4)nc(-c4ccc(N5CCOCC5)nc4)nc32)cc1 | – | – | – | 45
O=C(c1n[nH]c2c1CCCC2)n1ccnc1 | – | – | – | 54.2
Cc1cc(C)cc(OCC(=O)Nc2ccc(NC(=O)c3cccs3)cc2)c1 | – | 2.2 | – | –
CCOC(=O)C1=C(C)NC2=C(C(=O)C(C(=O)OC)C(C)C2)C1c1cccc(F)c1 (stereo unspecified) | – | – | – | –
COc1ccc(Cl)cc1N1CC(O)=C(c2nc3ccccc3[nH]2)C1=N | – | – | – | –
CCCCCNC(=O)c1c(O)c2cccc3c2n(c1=O)CCC3 | – | – | – | –
CCOC(=O)N1CCN(C(c2ccccn2)c2c(C)[nH]c3ccccc23)CC1 (stereo unspecified) | – | – | – | –
COc1cccc(C(=O)N/N=C/c2ccccc2[N+](=O)[O-])c1 | – | – | – | –
COc1ccc(SCCCC(=O)Nc2c3c(nn2C)CCC3)cc1 | – | – | – | 45
CSCCOC(=O)c1[nH]c2c(c1C)C(=O)CC(c1ccco1)C2 (stereo unspecified) | – | – | – | 50
Cc1ccc(C2C(C#N)=C(SCC(=O)Nc3cccc(C)c3C)NC3=C2C(=O)CCC3)o1 (stereo unspecified) | – | – | – | 64
CC(NC(=O)CCSCCC(=O)NC(C)c1ccccc1)c1ccccc1 (stereo unspecified) | – | – | – | –
CCCCc1ccc(NC(=O)c2ccc(N(C)S(C)(=O)=O)cc2)cc1 | – | – | – | 34.9
Cc1ccc(-c2cc(C(F)(F)F)n3nc(C(=O)Nc4cc(C)ccc4C)cc3n2)cc1 | – | – | – | –
O=C(NCc1nc2ccccc2[nH]1)c1ccc2nc(Nc3ccccn3)sc2c1 | – | – | – | –
CN(C)CCCN1C(=O)C2C(C(=O)Nc3ccc(Cl)c(Cl)c3)C3C=CC2(O3)C1C(=O)NC1CCCCC1 (stereo unspecified) | – | – | – | –
CC1Oc2nc3ccccc3cc2CN(Cc2ccc(F)cc2)C1=O (stereo unspecified) | – | – | – | 32
NC(=S)N/N=C/c1c(O)ccc2ccccc12 | 78 | – | – | –
N#Cc1c(NC(=O)c2ccccc2I)sc2c1CCCC2 | – | – | – | 48.6
COc1cc(C(=O)Nc2nc(-c3ccc(C)cc3C)cs2)cc(OC)c1OC | – | – | – | 32

From PubChem
